Measurements taken from PubChem BioAssay AID2314 (National Center for Advancing Translational Sciences (NCATS), 2010).
Out of some 300,000 compounds screened, about 37,000 (12%) were called active. Rule as the data show it: active = max response mostly above about 13% (no sharp cut-off); inactive = mostly below about 14%. For the sample, actives were picked, then their nearest neighbours and some compounds at random.

Assay: Cycloheximide Counterscreen for Small Molecule Inhibitors of Shiga Toxin; also: read at 38.3 µM for the half of the compounds with a filed dose; 0% is about no effect
Details: cell reporter, cycloheximide protein synthesis inhibition counterscreen; active compounds read high

Row | Compound | max response
1 | Nc1nonc1-n1nnc(C(=O)N/N=C/c2c[nH]c3ccccc23)c1-c1ccccc1 | 6.03% (inactive)
2 | CCOc1ccc(/C=N/Nc2nncc(-c3ccccc3)n2)cc1OC | 5.88% (inactive)
3 | COc1ccc(CC(=O)Nc2ccccc2NC(=O)c2ccco2)cc1OC | 6.8% (inactive)
4 | COc1ccc(NC(=O)N2CCCC(c3nc(-c4ccc(F)cc4)no3)C2)cc1 (centres undefined) | 27.8% (active)
5 | Cc1cc(=O)oc2cc(OCC(=O)N3CCN(c4ccc(F)cc4)CC3)c(Cl)cc12 | -1.36% (inactive)
6 | CCc1ccccc1N(CC(=O)NCC1CCCO1)C(=O)CCC(=O)Nc1nccs1 (centres undefined) | -4.73% (inactive)
7 | CCOc1ccc(CCNC(=O)Nc2ccccc2)cc1OCC | 6.01% (inactive)
8 | Cc1ccccc1NC(=S)NC(=O)Cc1ccc(Cl)cc1 | -2.71% (inactive)
9 | Cc1cc(C)c(OCC(=O)N(Cc2cccs2)C2CCS(=O)(=O)C2)c(C)c1 (centres undefined) | 8.48% (inactive)
10 | COc1ccc(Cl)cc1NC(=O)NCC1CCN(Cc2ccccc2F)CC1 | -0.34% (inactive)
11 | COc1ccc(-c2cc(C(=O)N3CCN(Cc4ccc5c(c4)OCO5)CC3)on2)cc1OC | -9.89% (inactive)
12 | CC(=O)Nc1ccc(S(=O)(=O)N2CCN(C3CCCCCCC3)CC2)cc1 | -5.2% (inactive)
13 | CC(Sc1nnnn1C)C(=O)NC(=O)NC1CCCCC1 (centres undefined) | 0.707% (inactive)
14 | Cc1ccc(NC(=S)N(Cc2ccco2)C(C)c2cccs2)cc1 (centres undefined) | 15.6% (active)
15 | CC(=O)OC(C(=O)NC1CCCCC1)c1ccccc1 (centres undefined) | -1.59% (inactive)
16 | COc1ccc(CNC(=O)CN(Cc2ccccc2Cl)C(=O)c2csnn2)cc1 | -2.08% (inactive)
17 | COc1ccc(Cl)cc1NC(=O)CN(C)Cc1ccc(OC)c(OC)c1 | 10.8% (active)
18 | Cc1coc2c1c(C)cc1oc(=O)c(CC(=O)NCC(=O)N[C@H](C(=O)O)C(C)C)c(C)c12 | -5.82% (inactive)
19 | O=c1[nH]c(=S)n(C2CC2)c(O)c1/C=N/N1CCOCC1 | -4.88% (inactive)
20 | N#Cc1nc(Cc2cccc3ccccc23)oc1NCc1ccc2c(c1)OCO2 | -2.28% (inactive)
21 | COc1ccc(NC(=O)CCCN2C(=O)C(c3ccccc3)Oc3cccnc32)cc1 (centres undefined) | 21.3% (inactive)
22 | O=C(CC1NCCNC1=O)Nc1ccc(Oc2ccccc2)cc1 (centres undefined) | 30% (active)
23 | CC1COc2ccccc2N1C(=O)c1ccc(F)cc1 (centres undefined) | -4.53% (inactive)
24 | CCOC(=O)CNC(=O)/C(=C\c1ccc(F)cc1)NC(=O)c1ccccc1 | -0.456% (inactive)

Row | Compound | max response
25 | O=C1CCCC(O)=C1N=Nc1ccc2ncsc2c1 | 49.2% (active)
26 | O=C(CN1CCN(c2ccccn2)CC1)Nc1ccc(Br)cc1 | -4.91% (inactive)
27 | C=C1CCN(Cc2ccc(OC)cc2)S(=O)(=O)c2ccccc21 | 12.8% (inactive)
28 | COc1ccc(C(=O)O/N=C(\N)c2ccccn2)cc1[N+](=O)[O-] | 59.4% (active)
29 | Cc1csc(NC(=O)CSc2nnc(-c3cccnc3)o2)n1 | -7.35% (inactive)
30 | O=C(CCN1CCCO1)N1CCCC(N2CCN(c3cccc(C(F)(F)F)c3)CC2)C1 (centres undefined) | 7.08% (inactive)
31 | Cc1cccc(N(CC(=O)Nc2ccc(-c3nc4ccc(C)cc4s3)cc2)S(C)(=O)=O)c1 | 43% (active)
32 | O=C(Nc1ccc(Br)cn1)c1ccc([N+](=O)[O-])o1 | 48.9% (active)
33 | Cc1c(N=Nc2ccc(N(C)C)cc2)c(=O)n(-c2ccccc2)n1C | 24.4% (active)
34 | CNc1nc(Nc2ccc(C)c(Cl)c2)nc(N)c1[N+](=O)[O-] | 32.5% (active)
35 | CCn1c(=O)c([N+](=O)[O-])c(NCc2ccc3c(c2)OCO3)c2ccccc21 | -2.03% (inactive)
36 | COC(=O)c1c(C)[nH]c(C)c1-c1ccc([N+](=O)[O-])cc1 | -6.3% (inactive)
37 | C/C(=N\NC(=O)c1cc2c(s1)CCC(C)C2)c1cccnc1 (centres undefined) | 19.2% (active)
38 | O=C(O)CCN=C1CCc2ccccc2N1 | -2.89% (inactive)
39 | O=C(NCC1CC1)C1(C(F)(F)F)C/C(=C\CCO)CCCO1 (centres undefined) | -3.88% (inactive)
40 | COC(=O)c1ccc(OC(=O)c2cnccn2)cc1 | -7.13% (inactive)
41 | CCCCCCn1cc(C(=O)O)c(=O)c2cc(F)c(N3CCCCC3)cc21 | -0.584% (inactive)
42 | O=C(Nc1ccccc1C(=O)Nc1ccncc1)c1ccc([N+](=O)[O-])cc1 | -2.91% (inactive)
43 | Cc1ccccc1CN1CCN(C(=O)c2cccc(F)c2)CC1 | -3.46% (inactive)
44 | COc1ccccc1CCNS(=O)(=O)c1cn(C)nc1C | 1.23% (inactive)
45 | Cc1ccc(C(=O)c2coc3ccc(O)c(CN(C)C)c23)cc1 | -0.656% (inactive)
46 | Cc1cccc(OCC(O)Cn2c(N3CCCCC3)nc3c2c(=O)[nH]c(=O)n3C)c1 (centres undefined) | 14.8% (inactive)
47 | CCCCCCCCC(=O)NCCOc1ccccc1 | -1.44% (inactive)
48 | Cc1ccc(C)c(N2C(=O)CS/C2=N\NC(=O)c2ccccc2Cl)c1 | -3.78% (inactive)

Row | Compound | max response
49 | CC1(C)Cc2c(sc(NC(=O)C(=O)NCC3CCCO3)c2C(=O)O)CO1 (centres undefined) | 0.548% (inactive)
50 | CC(C)(C)c1ccc(C(CC(=O)O)NS(=O)(=O)Cc2ccccc2)cc1 (centres undefined) | -5.97% (inactive)
51 | COc1ccc(NC(=O)CSCc2ccc([N+](=O)[O-])cc2)cc1OC | -3.9% (inactive)
52 | CCCCNC(=O)C1CCC(=O)N1CCc1ccccc1 (centres undefined) | -3.51% (inactive)
53 | COC(C[C@@H](O)[C@H](C)[C@H](O)COCc1ccccc1)OC | 5.98% (inactive)
54 | COc1ccc(CCNc2nc3ccc(C)cc3n3cnnc23)cc1OC | -4.65% (inactive)
55 | COc1ccc(-c2nc(SCC(=O)N3CCCC3)n[nH]2)cc1 | -1.17% (inactive)
56 | Cc1cc(Cl)ccc1C(=O)C1CCCN(C(=O)CCN2CCCO2)C1 (centres undefined) | -2.88% (inactive)
57 | COc1ccc(CCNC(=O)C(=O)NCC2OCCN2S(=O)(=O)c2ccc(OC)c(C)c2)cc1 (centres undefined) | 0.773% (inactive)
58 | O=C(NC(=S)N1CCc2ccccc21)c1ccco1 | 8.62% (inactive)
59 | CCCC(C)NC(=O)C1CCN(C(=O)C2CC(=O)N(c3ccc(C)cc3)C2)CC1 (centres undefined) | -4.68% (inactive)
60 | Cc1ccc(OCCCCN2CCCCC2)c(Br)c1 | 10.9% (inactive)
61 | COC(=O)C1=C(O)/C(=C/c2ccc(OCC(=O)Nc3ccccc3)cc2)N=C1C | -5.16% (inactive)
62 | COc1ccc(NC(=O)C(NC(C)=O)C(=O)NCc2ccccc2Cl)cc1 (centres undefined) | 1.56% (inactive)
63 | O=S1(=O)CCOC[C@H](CC2CCCCC2)N1Cc1ccc(F)cc1 | 17.1% (active)
64 | CCN(C(=O)CN1C(=O)/C(=C/c2ccc(F)cc2)SC1=S)C1CCS(=O)(=O)C1 (centres undefined) | -13.6% (inactive)
65 | COCCCNc1nc2ccccc2nc1NS(=O)(=O)c1ccc(F)cc1 | -1.37% (inactive)
66 | O=C(O)c1cccc2c1C(=O)N(C1CCCC1)C2 | -2.23% (inactive)
67 | CSCCNC(=O)c1ccc2nc(Cc3ccccc3F)oc2c1 | 54.4% (active)
68 | CN1CCN(C(=O)/C(=C\c2ccc3c(c2)OCO3)NC(=O)c2cccs2)CC1 | -1.19% (inactive)
69 | COCCCNc1nc2c(-c3cccc(C)c3)nnn2c2ccc(Cl)cc12 | 11.5% (active)
70 | O=S(=O)(c1ccc(Br)cc1)n1ccc2ccccc21 | -2.94% (inactive)
71 | CN1CC(c2ccccc2)C2(COc3ccccc3C2=O)C12C(=O)Nc1ccccc12 (centres undefined) | -3.96% (inactive)
72 | CSc1ncccc1C(=O)Nc1ccc(C)cn1 | 9.66% (active)

Row | Compound | max response
73 | Cc1ccsc1C(=O)N[C@@H](C)c1nnc2ccccn12 | -2.38% (inactive)
74 | Cc1cc(C=O)c(C)n1-c1ccc(NC2CCCCC2)c([N+](=O)[O-])c1 | 6.55% (inactive)
75 | Cc1ccc2[nH]c3c(=O)n(CC(=O)NCCc4ccc(Cl)cc4)ncc3c2c1 | 4.22% (inactive)
76 | CSc1ccc(S(=O)(=O)N2CCC(C(=O)NCc3ccncc3)CC2)cc1 | -2.48% (inactive)
77 | CC(C)C[C@H](NC(=O)N1CCn2c1nc1ccccc12)C(=O)NC1CC1 | -12.6% (inactive)
78 | O=C(Nc1ccc(NC(=O)c2cccs2)cc1)c1ccc2ccccc2c1 | 21.9% (inactive)
79 | CC(=O)Nc1ccc(/C=N/NC(=O)c2cccs2)cc1 | 58.5% (active)
80 | c1ccc(COc2ccccc2CNCc2cccnc2)cc1 | 2.03% (inactive)
81 | Cc1cccc(NC(=O)CCN2CC(C)CC(C)C2)c1 (centres undefined) | -2.06% (inactive)
82 | CCOC(=O)CSc1nnc(-c2ccncc2)o1 | 1.84% (inactive)
83 | CC(=O)c1c(C)[nH]c(C(=O)NCc2ccc(C)cc2)c1C | 15.3% (inactive)
84 | CCc1nc(N2CCN(C(C)=O)CC2)c2c3c(sc2n1)CCCC3 | 1.8% (inactive)
85 | O=C(CNC(=O)c1cccnc1)N/N=C/c1cccnc1 | -3.21% (inactive)
86 | CN(C)c1cccc(C(=O)N2CCC(n3nccc3NC(=O)C3CCOC3)CC2)c1 (centres undefined) | 5.41% (inactive)
87 | Cc1nccn1CC(=O)N/N=C/c1ccc(O)c(O)c1 | -1.27% (inactive)
88 | Cc1cc(NC(=O)Nc2ccccc2)n(-c2ccccc2)n1 | 18.1% (active)
89 | C=CCCN(C(Cc1ccccc1)C(=O)OC)S(=O)(=O)c1cc(Br)ccc1Br (centres undefined) | -0.573% (inactive)
90 | Cc1ccc(-c2c3c(=O)n(C)c(=O)n(C)c3cn2-c2ccccc2O)cc1 | 21.5% (active)
91 | CCNC(=O)COC(=O)/C=C/c1c(C)nn(Cc2cccc(OC)c2)c1Cl | -1.93% (inactive)
92 | Cc1cc(C)cc(N(CC(=O)NC2CCCC2)C(=O)CCC(=O)Nc2cc(C)on2)c1 | -3.66% (inactive)
93 | OCCC1CN(Cc2ccc(Oc3ncccn3)cc2)CCN1CCc1ccccc1 (centres undefined) | 14.5% (active)
94 | Cc1cc(C)cc(OCC(=O)Nc2cc(NC(=O)COc3cc(C)cc(C)c3)cc(C(=O)O)c2)c1 | -5.04% (inactive)
